The text below walks through data of the supplement of paper PMC7156485.

± gives the standard deviation of the averaged measurements.
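Further: TDF denotes transformed human dermal fibroblasts of mesenchymal origin.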

In one assay the test system is HCC1569. In words: cell number relative to DMSO (% of DMSO); higher = more cells (less growth inhibition / toxicity). The conditions noted are these: concentration: 10 µM; 24 h. An outline of the steps: (§1)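 Cells were seeded at 800 per well in 384-well plates with RPMI containing 10% FBS; both HCC1569 and TDF lines were used. Compounds were added at 10 µM for 24 h at 37 °C, in triplicate, before fixation in 3.7% formaldehyde and staining with a rabbit anti-H1.0 antibody, an AlexaFluor 647 secondary and DAPI. H1.0 nuclear intensity or cell number is reported as percent of the plate control using the median of replicates, and HCC1569 values were smoothed for positional effects.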
`Cc1cc(C(C)(C)C)c(O)c(C)c1CC1=NCCN1.Cl` [Oxymetazoline hydrochloride] gave a cell number of 104.

With `COc1cc(CNC(=O)CCCCCCC(C)C)ccc1O` [Dihydrocapsaicin], the cell number worked out at 96.7.

The compound `COc1cc2ncn(-c3cc(OCc4ccccc4S(C)(=O)=O)c(C#N)s3)c2cc1OC` [IKK-3 Inhibitor IX] displayed a cell number of 85.9.

As to `O=c1cc(-c2ccc(O)cc2)oc2cc(O)cc(O)c12` [Apigenin], the cell number was found to be 93.5 ± 3.

Consider `CCCc1cc(=O)oc2c(C(=O)N3CCCc4ccccc43)c(OC)cc(OC)c12`, for which the cell number is 55.5.

The subject of a further assay is TDF. The description is as above. The following applies: concentration: 10 µM; 24 h. A digest of the protocol: as §1
As to `CC1CCC2(C(=O)O)CCC3(C)C(=CCC4C5(C)CC(O)C(O)C(C)(CO)C5C(O)CC43C)C2C1C` (centres undefined) [Madecassic acid], the cell number worked out at 102.

`OC1c2ccccc2N=C2CCCN21` (centres undefined) [Peganole] had a cell number of 93.7.

Compound `COc1ccc(-c2ccc3c(N4CCOCC4)nc(N4CC(C)OC(C)C4)nc3n2)cc1CO` (centres undefined) gave a cell number of 78.1.

`CCCCCCCCCCCCCCCCOCC(COP(=O)([O-])OCC[N+](C)(C)C)OC(=O)NC` (centres undefined): the cell number amounted to 95.7.

For `Cl.Nc1c2c(nc3ccccc13)CCCC2` [9-Amino-1,2,3,4-tetrahydroacridine hydrochloride], the cell number worked out at 103.

Take `Cl.Nc1nc2ccc(OC(F)(F)F)cc2s1` [Riluzole.HCl]: the cell number worked out at 89.9.

`C=C1CC2C3C=C(C)C4=CC(=O)CCC4(C)C3CCC2(C)C1(OC(C)=O)C(C)=O` (centres undefined) [Melengestrol Acetate]: the cell number amounted to 103.

On to `O=C(Nc1ccc(S(=O)(=O)Nc2nccs2)cc1)C(c1ccccc1)c1ccccc1`, for which the cell number came to 105.

In the case of `O=C(O)c1cccnc1C(=O)O` [Quinolinic acid], the cell number stood at 102.

`CCCc1cc(C(N)=S)ccn1` [Prothionamide] returned a cell number of 97.3.

Compound `O=c1c(-c2ccc(O)cc2)coc2cc(OC3OC(CO)C(O)C(O)C3O)cc(O)c12` (centres undefined) [Genistin] yielded a cell number of 104.

On to `CCc1nc(-c2cccc(C)c2)c(-c2ccnc(NC(=O)c3ccccc3)c2)s1`, for which the cell number stood at 84.4.

On to `O=C(O)c1cc(=O)c2c(Cl)cc(Cl)cc2[nH]1` [5,7-Dichlorokynurenic acid], for which the cell number came out at 98.6.

`Br.CCSC(=N)N` [S-Ethylisothiourea hydrobromide] showed a cell number of 109.

Regarding `COc1cc(CC2C(=O)OCC2Cc2ccc(OC)c(OC)c2)ccc1O` (centres undefined), the cell number was 74.6.

The compound `C=C1C(=O)C23C(O)C1CCC2C12COC3(O)C(O)C1C(C)(C)CCC2O` (centres undefined) [Rubescensin A] came in with a cell number of 99.

In turn, `CCOc1nc(NC(=O)Cc2cc(OC)ccc2OC)cc(N)c1C#N` [JNK Inhibitor VIII] displayed a cell number of 104.

For `O=C1C(SCCO)=C(SCCO)C(=O)c2ccccc21` [2,3-bis[(2-hydroxyethyl)sulfanyl]naphthoquinone], the cell number was determined as 84.6.

`c1ccc(CNc2nc(NCc3ccccc3)c3ccccc3n2)cc1` [N~2~,N~4~-dibenzyl-2,4-quinazolinediamine] displayed a cell number of 39.

For the compound `OCC1OC(n2cnc3c(NC4CCCC4)ncnc32)C(O)C1O` (centres undefined) [N6-Cyclopentyladenosine], the cell number stood at 104.

As to `COc1nc(C)nc(Cl)c1NC1=NCCN1.Cl` [Moxonidine hydrochloride], the cell number is 102.

With `CCCS(=O)c1ccc2nc(NC(=O)OC)[nH]c2c1` (centres undefined) [Ricobendazole], the cell number amounted to 81.6.

In the case of `NC(=O)c1ncn(C2OC(CO)C(O)C2O)n1` (centres undefined) [Ribavirin], the cell number was found to be 105 ± 3.3.

With `COc1cc(OC)c2cc(-c3ccncc3)cnc2c1.Cl.Cl` [5,7-dimethoxy-3-(4-pyridinyl)quinoline dihydrochloride], the cell number turned out to be 102.

For `CN1CCN(CC(=O)N2c3ccccc3C(=O)Nc3cccnc32)CC1.Cl.Cl` [Pirenzepine dihydrochloride], the cell number is 121.

The compound `COC(=O)C1=C(C)NC(C)=C(C(=O)OCCN(C)Cc2ccccc2)C1c1cccc([N+](=O)[O-])c1.Cl` (centres undefined) [Nicardipine.HCl] registered a cell number of 100.

In turn, `O=c1oc(Cl)c(Cl)c2ccccc12` [3,4-Dichloroisocoumarin] displayed a cell number of 109.

For `Br.Br.NC(N)=NCCSSCCN=C(N)N` [Guanidinoethyl disulfide dihydrobromide], the cell number is 108.

`O=C(O)c1ccc(NC(=O)[C@H](CC2CCCC2)n2cnc(C(F)(F)F)c2)nc1` returned a cell number of 100.

Take `Cc1cc(C)c(NC(=O)CC(CC(=O)[O-])c2cccc3ccccc23)c(C(=O)N2CCC3(CCCC3)CC2)c1.[Na+]` (centres undefined): the cell number turned out to be 102.

`CC(CCc1ccccc1)NCC(O)c1ccc(O)c(C(N)=O)c1.Cl` (centres undefined) [Labetalol hydrochloride] gave a cell number of 106.

In turn, `C=C1NC2(C(=O)COC(C)=O)C(CC3C4CCC5=CC(=O)C=CC5(C)C4C(O)CC32C)O1` (centres undefined) displayed a cell number of 108.

Consider `CCCCCC(O)C=CC1=C(CCCCCCC(=O)O)C(=O)CC1` (centres undefined) [Prostaglandin B1], for which the cell number amounted to 108.4 ± 0.5.

As to `CON=C(C(=O)NC1C(=O)N2C(C(=O)[O-])=C(COC(C)=O)CSC12)c1csc(N)n1.[Na+]` (centres undefined) [Cefotaxime sodium], the cell number was determined as 117.

Consider `Cc1cc(C(C)(C)C)c(O)c(C)c1CC1=NCCN1.Cl` [Oxymetazoline hydrochloride], for which the cell number was 107.

The compound `COc1cc(CNC(=O)CCCCCCC(C)C)ccc1O` [Dihydrocapsaicin] registered a cell number of 101.

For `COc1cc2ncn(-c3cc(OCc4ccccc4S(C)(=O)=O)c(C#N)s3)c2cc1OC` [IKK-3 Inhibitor IX], the cell number turned out to be 109.

Consider `O=c1cc(-c2ccc(O)cc2)oc2cc(O)cc(O)c12` [Apigenin], for which the cell number was 104 ± 3.7.

The compound `CCCc1cc(=O)oc2c(C(=O)N3CCCc4ccccc43)c(OC)cc(OC)c12` yielded a cell number of 46.1.
